# Assay results: PubChem BioAssay
# Active and inactive are the calls of the source.
# Legend:
# [1] = E. coli DRC41 culture turbidity changes, primary screen, E. coli filamentation inducer project, strain DRC41, OD650, 48 h (AID 1152);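 also: E. coli MC1000 strain DRC41 lacking acrAB efflux pump and sulA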; details: E. coli DRC41 (acrAB sulA), higher = more signal, called active from +8 up or from −8 down
# [2] = small-molecule binders of probe aLefty1, primary screen, biochemical, small-molecule microarray, 635/667 nm fluorescence (AID 1153); details: higher = more signal;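 also: score merges spot fluorescence with signal-to-noise ratio from the scanned slide images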
# [3] = PSAC antagonists in infected red cells, primary screen, cell-based, P. falciparum Indochina, OD700, 1 h (AID 1154); details: P. falciparum Indochina infected RBC osmotic lysis, higher = more signal, called active from +8 up or from −8 down
# [4] = PSAC antagonists in infected red cells, primary screen, cell-based, P. falciparum Indochina, OD700, 2 h (AID 1155);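 also: lysis reports solute entry through the parasite surface anion channel PSAC; channel blockers reduce lysis of infected cells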; details: P. falciparum Indochina infected erythrocytes, osmotic lysis OD700; higher = more signal, called active from +8 up or from −8 down
# [5] = osmotic lysis modulators in infected erythrocytes, primary screen, PSAC antagonist project, cell-based, P. falciparum Indochina, OD700, 3 h (AID 1156); details: higher = more signal, called active from +8 up or from −8 down
# [6] = PSAC antagonists in infected red cells, primary screen, cell-based, P. falciparum Indochina, OD700, 18 h (AID 1157); details: P. falciparum Indochina infected erythrocytes, osmotic lysis OD700, 18 h; higher = more signal, called active from +8 up or from −8 down
# [7] = modulators of S6 phosphorylation in cells, primary screen, cell-based, A549, cytoblot, luminescence, serum-stimulated (AID 1158); details: A549 phospho-S6 cytoblot, 5 h, higher = more signal;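 also: serum-stimulated A549 lung adenocarcinoma cells; signal is phosphorylated S6 detected by cytoblot immunostaining with HRP secondary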
# [8] = target: NADPH oxidase 2 (Homo sapiens) (UniProt P04839); experiment: NOX2-dependent H2O2 signal modulators, primary screen, NOX inhibitor project, cell-based, HEK293-NOX2, PMA-stimulated, Amplex Red fluorescence (AID 1159); details: 45 min, higher = more signal, called active from +8 up or from −8 down; also: test concentration not given here
# [9] = target: NADPH oxidase 4 (Homo sapiens) (UniProt Q9NPH5); experiment: NOX4-dependent H2O2 signal modulators, primary screen, NOX inhibitor project, cell-based, HEK293-NOX4, tetracycline-induced, Amplex Red fluorescence (AID 1160); details: 45 min, higher = more signal, called active from +8 up or from −8 down
# [10] = target: NADPH oxidase 5 (Homo sapiens) (UniProt Q96PH1); experiment: NOX5-dependent H2O2 signal modulators, primary screen, NOX inhibitor project, cell-based, HEK293-NOX5, Amplex Red fluorescence (AID 1161); details: HEK293-NOX5, ionomycin, 45 min, higher = more signal
# NADPH oxidase 5 (Homo sapiens), sequence (Q96PH1 whole entry, looked up): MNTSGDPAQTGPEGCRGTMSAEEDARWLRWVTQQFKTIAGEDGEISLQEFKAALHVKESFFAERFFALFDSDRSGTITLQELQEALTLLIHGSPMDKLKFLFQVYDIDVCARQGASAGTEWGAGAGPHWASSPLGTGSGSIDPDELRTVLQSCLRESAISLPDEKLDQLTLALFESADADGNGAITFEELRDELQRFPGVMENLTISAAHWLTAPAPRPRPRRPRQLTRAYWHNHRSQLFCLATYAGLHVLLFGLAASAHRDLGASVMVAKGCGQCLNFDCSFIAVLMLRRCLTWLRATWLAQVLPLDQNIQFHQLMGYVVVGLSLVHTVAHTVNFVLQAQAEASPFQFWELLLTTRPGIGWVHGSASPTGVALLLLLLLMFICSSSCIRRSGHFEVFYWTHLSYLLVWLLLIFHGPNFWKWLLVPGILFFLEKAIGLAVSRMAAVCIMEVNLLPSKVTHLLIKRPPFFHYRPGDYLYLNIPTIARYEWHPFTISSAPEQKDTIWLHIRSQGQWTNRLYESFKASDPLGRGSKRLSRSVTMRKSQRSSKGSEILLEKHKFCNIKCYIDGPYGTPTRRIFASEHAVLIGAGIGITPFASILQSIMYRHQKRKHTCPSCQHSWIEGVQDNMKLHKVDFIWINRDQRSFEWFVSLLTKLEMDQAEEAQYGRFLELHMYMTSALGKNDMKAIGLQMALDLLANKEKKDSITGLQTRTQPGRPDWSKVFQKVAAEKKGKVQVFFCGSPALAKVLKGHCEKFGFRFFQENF
# NADPH oxidase 4 (Homo sapiens), sequence (Q9NPH5 whole entry, looked up): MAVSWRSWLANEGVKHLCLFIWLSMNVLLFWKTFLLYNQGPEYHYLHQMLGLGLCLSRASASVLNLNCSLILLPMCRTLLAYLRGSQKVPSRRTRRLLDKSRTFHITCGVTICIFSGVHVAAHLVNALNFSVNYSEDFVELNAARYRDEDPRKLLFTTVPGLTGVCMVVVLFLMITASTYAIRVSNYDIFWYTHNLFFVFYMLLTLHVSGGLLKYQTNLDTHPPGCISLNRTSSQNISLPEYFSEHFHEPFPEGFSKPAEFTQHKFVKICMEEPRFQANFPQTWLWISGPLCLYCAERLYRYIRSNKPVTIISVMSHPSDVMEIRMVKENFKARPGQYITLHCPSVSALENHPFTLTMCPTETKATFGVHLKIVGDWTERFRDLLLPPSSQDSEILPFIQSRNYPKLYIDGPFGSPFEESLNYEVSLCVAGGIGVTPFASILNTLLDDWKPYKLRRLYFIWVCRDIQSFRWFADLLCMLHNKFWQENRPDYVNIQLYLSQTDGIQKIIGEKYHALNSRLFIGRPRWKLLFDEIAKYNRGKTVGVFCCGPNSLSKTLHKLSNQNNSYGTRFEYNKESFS
# NADPH oxidase 2 (Homo sapiens), sequence (P04839 whole entry, looked up): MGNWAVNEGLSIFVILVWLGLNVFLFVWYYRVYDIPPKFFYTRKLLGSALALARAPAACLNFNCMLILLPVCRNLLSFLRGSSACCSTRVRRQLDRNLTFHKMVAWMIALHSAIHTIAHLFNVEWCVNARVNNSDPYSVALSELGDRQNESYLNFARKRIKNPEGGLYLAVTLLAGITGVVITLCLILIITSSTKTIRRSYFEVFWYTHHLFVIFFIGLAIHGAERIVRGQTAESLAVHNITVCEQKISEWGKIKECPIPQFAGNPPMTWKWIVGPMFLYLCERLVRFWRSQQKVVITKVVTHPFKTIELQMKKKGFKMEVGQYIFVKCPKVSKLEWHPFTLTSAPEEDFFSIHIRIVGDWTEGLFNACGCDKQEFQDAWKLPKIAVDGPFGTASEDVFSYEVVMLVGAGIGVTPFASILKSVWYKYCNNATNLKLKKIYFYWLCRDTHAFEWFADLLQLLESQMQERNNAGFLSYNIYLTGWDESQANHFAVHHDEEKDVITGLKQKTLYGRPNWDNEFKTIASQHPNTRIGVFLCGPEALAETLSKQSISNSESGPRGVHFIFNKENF
Compound,z-score [1],composite z-score [2],z-score [3],z-score [4],z-score [5],z-score [6],z-score [7],z-score [8],z-score [9],z-score [10]
COCCCNC(=O)[C@@]1(Cc2ccccc2I)c2ccccc2C(=O)N(Cc2ccccc2)[C@H]1c1ccc(CO)cc1,0.263 (inactive),0.243,11.1 (active),2.37 (inactive),1.85 (inactive),1.43 (inactive),-0.231,0.0296 (inactive),0.779 (inactive),0.242
C=CCNC(=O)[C@H]1[C@@H]2C(=O)O[C@@H](c3ccccc3)[C@@H](c3ccccc3)N2[C@@H](c2ccc(OCCO)cc2)[C@]12C(=O)N(C(=O)OCCOC)c1ccc(C#CC3(O)CCCCCC3)cc12,0.838 (inactive),0.658,1.92 (inactive),0.742 (inactive),0.0102 (inactive),0.509 (inactive),0.0127,1.56 (inactive),0.972 (inactive),1.02
COc1ccc(C(O)C2C=CC3C(=O)N(c4ccccc4)C(=O)C3N2Nc2ccccc2)c2ccccc12 (stereo not given),-0.831 (inactive),0.318,6.65 (inactive),1.75 (inactive),0.303 (inactive),1.34 (inactive),-0.654,-1.48 (inactive),-3.15 (inactive),-2.57
Cc1ccc(S[C@]2(C(=O)NCc3ccccc3)CC(=O)N(Cc3cc(C(F)(F)F)cc(C(F)(F)F)c3)[C@@H]2c2ccc(CO)cc2)cc1,-0.957 (inactive),-0.109,2.21 (inactive),0.818 (inactive),0.677 (inactive),0.352 (inactive),-0.466,0.314 (inactive),0.546 (inactive),0.832
O=C1O[C@@H](c2ccccc2)[C@@H](c2ccccc2)N2[C@@H](c3ccccc3OCCO)[C@]3(C(=O)Nc4ccc(C#CC5(O)CCCCCC5)cc43)[C@@H](C(=O)NC[C@H](O)c3ccccc3)[C@H]12,-0.95 (inactive),1.38,1.87 (inactive),1.98 (inactive),-1.02 (inactive),1.49 (inactive),-0.308,2.02 (inactive),0.973 (inactive),2.17
O=C(N1CCCCC1)[C@]1(CCS(=O)(=O)c2ccccc2)N=C(c2ccc(OCCCO)cc2)O[C@@H]1c1ccccc1,-0.725 (inactive),1.17,27.2 (active),19.5 (active),2.02 (inactive),-0.192 (inactive),1.54,-2.96 (inactive),-1.7 (inactive),-1.94
O=c1cccc(-c2ccccc2)o1,-0.766 (inactive),-0.0099,3.18 (inactive),0.578 (inactive),-0.891 (inactive),0.611 (inactive),-0.548,0.227 (inactive),-1.81 (inactive),-0.322
COC(=O)[C@@]1(Cc2ccccc2)[C@H]2c3cc(C(=O)N(C)C)n(Cc4cc(F)c(F)c(F)c4)c3C[C@H]2CN1C(=O)c1ccccc1,-1.61 (inactive),0.611,8.57 (active),1.65 (inactive),0.893 (inactive),1.4 (inactive),-0.0786,-0.0214 (inactive),1.57 (inactive),2.13
C=C(CCCC)C(=O)CC[C@@H](OC(=O)c1ccccc1-c1ccccc1C(=O)O)c1ccc(CO)o1,-0.467 (inactive),0.379,1.6 (inactive),0.228 (inactive),1.19 (inactive),0.161 (inactive),-0.946,1.35 (inactive),-0.203 (inactive),-0.475
O=[N+]([O-])c1ccc(C[n+]2ccc(CCCO)cc2)o1,-0.934 (inactive),-0.0162,1.21 (inactive),0.331 (inactive),0.616 (inactive),0.377 (inactive),0.437,0.00328 (inactive),-3.09 (inactive),-0.4
C=C(CCCC)C(=O)CC[C@H](OC(=O)c1ccccc1-c1ccccc1C(=O)O)c1ccc(CO)o1,-0.002 (inactive),-0.0984,1.69 (inactive),0.241 (inactive),1.2 (inactive),0.16 (inactive),-0.16,0.333 (inactive),-0.269 (inactive),-1.15
CC(C)[C@H]1COC(=O)N1C(=O)[C@H]1[C@@H](c2ccccc2)N(c2ccccc2)O[C@@H]1C,1.46 (inactive),-0.147,0.744 (inactive),0.233 (inactive),-0.648 (inactive),0.206 (inactive),0.958,-0.515 (inactive),-0.138 (inactive),-2.5
O=C1OCC=C[C@H]2OC34C=CCN(CCN5CCOCC5)C(=O)[C@H]3N(CCCCCCO)C(=O)[C@@H]4[C@@H]12 (stereo not given in full),-0.416 (inactive),0.0253,4.96 (inactive),1.32 (inactive),1.21 (inactive),0.404 (inactive),1.07,1.51 (inactive),-0.325 (inactive),1.92
